The source of these data is PubChem BioAssay (NCI).

Common to all, as to test: NCI-60 one-dose screen, 48 h (100 = growth as untreated, 0 = no growth, -100 = all killed)
Experiment [1] concerns NCI-H226 lung. The conditions noted are these: 10 µM.
For experiment [2], the system named is NCI-H322M lung. The conditions noted are these: 10 µM.
For experiment [3], the system named is HOP-62 NSCLC. The conditions noted are these: 10 µM.
Experiment [4] relates to NCI-H460 lung. The conditions noted are these: 10 µM.
For experiment [5], the system named is A549/ATCC NSCLC. The conditions noted are these: 10 µM.
In experiment [6] the test system is 786-0 renal. The conditions noted are these: 10 µM.
Experiment [7] relates to COLO 205 colon. The conditions noted are these: 10 µM.
The subject of experiment [8] is DU-145 prostate. The note with it: 10 µM.
Experiment [9] relates to SF-268 CNS. The note with it: 10 µM.
Experiment [10] has as its system SF-295 CNS. The note with it: 10 µM.
Experiment [11] has as its system SF-539 CNS. The conditions noted are these: 10 µM.
Experiment [12] concerns HCT-15 colon. The note with it: 10 µM.
For experiment [13], the system named is HT29 colon. The note with it: 10 µM.
Experiment [14] has as its system SNB-75 CNS. The note with it: 10 µM.
Experiment [15] has as its system SNB-19 CNS. The conditions noted are these: 10 µM.
Experiment [16] concerns PC-3 prostate. The note with it: 10 µM.
Experiment [17] relates to EKVX NSCLC. The note with it: 10 µM.
Experiment [18] concerns UO-31 renal. The note with it: 10 µM.
The test system of experiment [19] is ACHN renal. The conditions noted are these: 10 µM.
For experiment [20], the system named is HL-60(TB) leukemia. The note with it: 10 µM unless noted.

Structures are written as SMILES. Where “and” joins values, the source holds several entries; their conditions need not be identical. Equal values may be shown once. The panel holds about 83,000 compounds, 20% with a hit somewhere; the sample as a whole holds those more often.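 Step 1: grow cells in 96-well plates. Step 2: add test compound at a single concentration. Step 3: incubate 48 h. Step 4: record percent growth.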 The source holds several records for some structures; these can differ, active in one and inactive in another. Calls of active or inactive are those of the source. Rule for the calls: active = growth percent below 10; inactive = the rest.

Turning to `COc1cc(C)c(-c2ccc(OC)c(=O)cc2C)c(OC)c1OC`, the growth in [1] was 41.8% (inactive) and 98.4% (inactive); in experiment [2] it was 46.5% (inactive) and 104% (inactive); in experiment [3], 31.5% (inactive) and 98.7% (inactive); in [4] it was 4.53% (active) and 103% (inactive); in experiment [5], 17.6% (inactive) and 98.4% (inactive); in [6], 37.8% (inactive) and 101% (inactive). In addition, the growth in experiment [7] is -29.2% (active) and 94.5% (inactive); in experiment [8] it was 13.3% (inactive) and 104% (inactive); in [9], 37.5% (inactive) and 103% (inactive); in [10] it was 6.39% (active) and 100% (inactive); in experiment [11], -7.85% (active) and 94.9% (inactive); in experiment [12] it was 12% (inactive) and 101% (inactive). The growth in experiment [13] is 4.37% (active) and 113% (inactive); in [14] it was 28.3% (inactive) and 93.6% (inactive); in experiment [15], 20.1% (inactive) and 96.6% (inactive); in experiment [16] it was 19% (inactive) and 95.8% (inactive); in experiment [17], 36.6% (inactive) and 97.1% (inactive); in experiment [18] it was 47.5% (inactive) and 88.6% (inactive). Moreover, the growth was 31.9% (inactive) and 105% (inactive) in [19]; -24.6% (active) and 98.8% (inactive) in experiment [20].

Consider `O=C(CCCc1ccc(N(CCCl)CCCl)cc1)OCc1ccccc1`, for which the growth was 90.3% (inactive) in experiment [1]; 103% (inactive) in [2]; 84.2% (inactive) in experiment [3]; 53.1% (inactive) in experiment [4]; 78.9% (inactive) in experiment [5]; 99% (inactive) in experiment [6]. Also, the growth was 98% (inactive) in experiment [7]; 96.7% (inactive) in experiment [8]; 80.4% (inactive) in experiment [9]; 87.7% (inactive) in experiment [10]; 85.2% (inactive) in [11]; 88.6% (inactive) in experiment [12]. The growth in [13] was 95.8% (inactive); in experiment [14], 84.9% (inactive); in experiment [15], 95.9% (inactive); in [16], 83.2% (inactive); in [17], 101% (inactive); in experiment [18], 83.6% (inactive). For the same molecule, the growth is 50.6% (inactive) in experiment [19] and 68.7% (inactive) in experiment [20].
